Screening results from PubChem.
A selection: hits, their analogues and other compounds. The true share with any hit is near 1%.
Cdc25B inh: human M-phase inducer phosphatase 2 inhibition; P30305; actives 0.1% (n = 65,000); inhibition, %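 (compounds tested at 10 µM final in the well)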; recombinant Cdc25B, OMFP fluorescence Ex485/Em525; in the data active = inhibition above about 50%
MKP-1 inh: blocks human MKP-1 phosphatase activity; P28562; recombinant MKP-1, OMFP hydrolysis fluorescence; inhibition, %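 (compounds tested at a single concentration somewhere between 10 and 100 µM)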; actives 0.15% (n = 65,000);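 active = inhibition above about 50%, limit read from the data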;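 also: 0% = DMSO max control wells and 100% = wells with enzyme stopped by NaOH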
TNAP act mid DEA: human TNAP activation, intermediate phosphate acceptor. purified TNAP, CDP-star luminescence, 100 mM DEA, 30 min; active compounds read high; scale: 0 levamisole-inhibited, 1 vehicle-only enzyme. P05186. activation factor at 20 µM. 64,000 tested, under 10 active;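 active = activation factor of at least 2 at 20 µM, relative to controls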
HePTP inh: human HePTP phosphatase inhibition; P35236; recombinant HePTP phosphatase activity, OD absorbance; inhibition, % at 20 µM; actives 0.64% (n = 110,000); in the data active = inhibition above about 50%;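 also: plate controls were vehicle for no effect and reference inhibitor for full effect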
Ec RNAP inh: inhibitors of Escherichia coli RNA polymerase; actives 0.2% (n = 62,000); P0A8V2; inhibition, %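 (tested at 10 µM)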; E. coli RNA polymerase, fluorescence transcription assay; in the data active = inhibition above about 20%;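 also: 0% = enzyme without compound and 100% = no enzyme blank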
BAP1 block: blocks human BAP1 ubiquitin-AMC hydrolysis; Q92560; actives 0.48% (n = 72,000); recombinant BAP1, Ub-AMC hydrolysis fluorescence kinetic; active compounds read low; calls only at 20 µM;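 active = activity remaining at or below 50% of control, provided the compound also passes the data quality filters; inactive = the rest, including low values that fail the filters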;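 also: 100% = DMSO wells rate and 0% = substrate alone blank rate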
The depositor's hits bear a star; i = inactive; x = not tested or not shown; + = active, no number; ! = not confirmed by another sample.

SMILES	Cdc25B inh	MKP-1 inh	TNAP act mid DEA	HePTP inh	Ec RNAP inh	BAP1 block
O=C(O)C1C2CCC(O2)C1C(=O)NCc1ccc(F)cc1 (stereo not drawn)	x	x	x	103*	x	x
O=C(/C=C/c1ccco1)Nc1ccc(Cl)cc1C(=O)O	x	x	x	102*	x	x
COc1cc(C2C(C(C)=O)=C(O)C(=O)N2CCN(C)C)ccc1O (stereo not drawn)	x	x	x	9	x	x
O=[N+]([O-])c1ccc(Cl)c(-n2ncnc2-c2ccc(F)cc2)c1	x	x	x	-2	x	x
O=C(c1ccc(Br)o1)N1CCN(c2ccc(F)cc2)CC1	-8	3	0.9	6	10	i
CCc1cccc(C)c1NS(=O)(=O)c1ccc(F)cc1	x	x	x	6	x	x
C=C(C)CNC(=S)NC1=C(C)N(C)N(c2ccccc2)C1=C	x	x	x	-14	x	x
COc1cc(/C=C2\C(=O)N(c3cccc(C(=O)O)c3)N=C2C)c([N+](=O)[O-])cc1OC	x	x	x	75*	x	x
O=C(OCC#CCSc1nnc(-c2ccc(Br)cc2)o1)c1ccco1	-11	6	0.9	-4	43*	i
O=C1OC(/C=C/c2ccccc2)=NC/1=C/c1ccc(-c2ccc3c(c2)C(=O)NC3=O)o1	x	x	x	71*	x	x
CCc1ccc(C(=O)CSC2=C(C#N)C(c3ccco3)C(C(C)=O)=C(C)N2)cc1 (stereo not drawn)	-1	8	0.8	7	9	i
CCOc1ccc(NC(=O)N(C2CCCCC2)C2CCN(C(C)=O)CC2)cc1	64*	2	1	2	6	i
CCc1ccc(-c2csc(/C(C#N)=C/c3ccc(C)o3)n2)cc1	x	x	x	11	x	x
O=c1oc(-c2cccs2)nc2cc([N+](=O)[O-])ccc12	x	x	x	3	x	x
O=C1N=c2ccccc2=C1c1cc(-c2ccccc2)oc1O	x	x	x	56*	x	x
CN(C)C=Nc1c(C(=O)NCc2ccccc2)c2n(c1C#N)CCC2	x	x	x	-14	x	x
Cc1ccc(C(=O)Nc2ccc(I)cc2C(=O)O)o1	x	x	x	5	x	x
O=C1NC(=S)S/C1=C/c1ccc(-c2ccccc2)o1	x	x	x	9	x	x
Cn1c(CSc2nnc(SCc3ccccc3)s2)nc2ccccc21	74*	24	0.9	9	1	i
O=C1NC(=S)N/C1=C\c1ccc(-c2cc([N+](=O)[O-])ccc2Br)o1	x	x	x	102*	x	x
CC(C)(C)n1nnnc1C(c1cccnc1)N1CCN(C(=O)c2ccco2)CC1 (stereo not drawn)	-4	7	0.9	4	8	i
NC1=NC(=O)/C(=C\c2ccc(-c3ccc(F)cc3)o2)S1	x	x	x	-10	x	x
O=C(/C=C/c1ccccc1)Nc1ccc(O)c(-c2nc3ccccc3o2)c1	x	x	x	7	x	x
Cc1cc(C(=O)Nc2ccc(S(=O)(=O)Nc3nccs3)cc2)ccc1[N+](=O)[O-]	x	x	x	-1	x	x
COc1cccc(/C=C2\SC(=S)N(C3CCCCC3)C2=O)c1O	x	x	x	-21	x	x
SMILES	Cdc25B inh	MKP-1 inh	TNAP act mid DEA	HePTP inh	Ec RNAP inh	BAP1 block
O=C(NCc1cccs1)C(Cc1ccccc1)n1cccc1 (stereo not drawn)	-12	1	0.8	8	23*	i
CC(=O)/C(C#N)=C1\NC(=O)C(Cc2ccccc2Cl)S1 (stereo not drawn)	-2	-7	0.9	2	32*	i
Cc1ccc(C(=O)NC(NC(=S)Nc2cc(C)ccc2C)C(Cl)(Cl)Cl)cc1 (stereo not drawn)	x	x	x	75*	x	x
C/C(=C1/SC(N2CCCC2)=NC1=O)c1ccc(Cl)cc1	x	x	x	5	x	x
O=C(/C=C/c1ccco1)Nc1ccc(Cl)cc1Cl	x	x	x	8	x	x
O=C1CC(NCCc2ccccc2)C(=O)N1CCc1ccccc1 (stereo not drawn)	x	x	x	10	x	x
NC(=O)c1ccccc1N=Cc1cc([N+](=O)[O-])ccc1Cl	x	x	x	-1	x	x
CCOC(=O)c1ccc(-n2c(-c3ccccc3)nc3ccccc3c2=O)cc1	x	x	x	98*	x	x
O=S(=O)(Nc1cccc(-c2nc3ccccc3s2)c1)c1ccccc1	x	x	x	5	x	x
Cc1ccc(-c2nc3ccccc3o2)cc1NC(=O)/C=C/c1ccc(Cl)cc1	x	x	x	9	x	x
N#Cc1c(-c2ccc(Br)cc2)cc(-c2ccco2)c(C#N)c1N	x	x	x	101*	x	x
Cc1cccc(N2C(=O)NC(=O)/C(=C/c3ccc(Br)o3)C2=O)c1	x	x	x	75*	x	x
Nc1nc(NC(=O)c2cccs2)nn1-c1ccccc1	10	-14	0.8	8	21*	i
O=C(O)c1cccc(N2C(=O)c3ccc(OCCOc4ccc5c(c4)C(=O)N(c4cccc(C(=O)O)c4)C5=O)cc3C2=O)c1	x	x	x	104*	x	x
CCc1ccccc1NC(=O)c1cc(Cl)ccc1OC	x	x	x	-1	x	x
COc1ccccc1C(=O)NC(=S)Nc1ccccc1	x	x	x	-8	x	x
O=C(NCc1ccccc1Cl)C(=O)NC1CC1	x	x	x	4	x	x
COc1ccc(OC)c(/C=C2\C(=O)N(c3ccc(S(N)(=O)=O)cc3)N=C2C)c1	x	x	x	68*	x	x
CCN(CC)c1ccc(NC(=S)Nc2ccccc2)cc1	x	x	x	9	x	x
O=C(c1ccc(Br)o1)N1CCN(c2ccc([N+](=O)[O-])cc2)CC1	x	x	x	103*	x	x
Cc1ccc(C)n1-c1ccc(Cl)c(C(=O)NN)c1	x	x	x	1	x	x
CCN(CC)S(=O)(=O)c1ccc2oc(C(=O)Nc3ccc(OC)cc3OC)c(C)c2c1	-11	19	0.9	3	1	x
O=C1c2ccc(Oc3ccc4c(c3)C(=O)N(c3ccc(S)cc3)C4=O)cc2C(=O)N1c1ccc(S)cc1	x	x	x	102*	x	x
COC(=O)c1sc(NC(=O)c2sc3cc(C)ccc3c2Cl)c(C#N)c1C	x	x	x	103*	x	x
O=C(CCCNS(=O)(=O)c1cccc2nsnc12)NCc1ccccc1	-9	-1	1	5	-1	i
SMILES	Cdc25B inh	MKP-1 inh	TNAP act mid DEA	HePTP inh	Ec RNAP inh	BAP1 block
COc1ccc(OC)c(NC(=O)CN2C(=O)c3ccccc3S2(=O)=O)c1	-1	-3	0.9	9	9	i
COc1nc(OC/C(N)=N/O)nc(N2CCOCC2)n1	66*	-11	0.9	8	3	i
CCOc1cc(/C=N/NC(=O)c2cc(-c3ccc4ccccc4c3)n[nH]2)ccc1O	x	x	x	-15	x	x
Cc1cccc(N2CCN(S(=O)(=O)c3ccc4c(c3)CCN4C(=O)CCC(=O)O)CC2)c1C	9	51*	0.8	5	7	i
O=C(O)C1Nc2c(Cl)cc(Cl)cc2C2C=CCC12 (stereo not drawn)	x	x	x	103*	x	x
CC(=O)Nc1ccc2c(c1)C1C=CCC1C(C(=O)O)N2 (stereo not drawn)	x	x	x	80*	x	x
CC1=C(C(=O)Nc2ccc(C)cc2)C(c2ccccc2F)NC(=S)N1 (stereo not drawn)	x	x	x	-14	x	x
Cc1cc(NC(=O)c2cc(-c3ccccc3)nc3ccccc23)no1	x	x	x	-2	x	x
Cc1ccc(C)n1-c1ccc(C(=O)O)c(Cl)c1	x	x	x	102*	x	x
O=C(N/N=C/c1ccccc1O)C12CC3CCC(CC(C3)C1)C2	x	x	x	10	x	x
CC1=NN(c2cccc(C(=O)O)c2)C(=O)/C1=C\c1ccc(-c2cc([N+](=O)[O-])ccc2C)o1	x	x	x	56*	x	x
CCOC(=O)c1ccc(N2NC(=O)/C(=C/c3cccc(I)c3)C2=O)cc1	x	x	x	-2	x	x
